Holding throughout (assay): DAPPL (digital affinity profiling via proximity ligation, sequencing); 10 mM Tris-HCl pH 7.5, 50 mM NaCl, 1 mM DTT, 4% glycerol, room temperature, 30 min; GST-TFs on glutathione beads, 16-mer random dsDNA library, 0.1% formaldehyde crosslink after washing; high values mean tight binding
Holding throughout (settings): protein: recombinant; tags: N-terminal GST; dsDNA, one strand shown

The target of one experiment is T1, ERF (Homo sapiens, UniProt P50548 1-548).
T1 sequence: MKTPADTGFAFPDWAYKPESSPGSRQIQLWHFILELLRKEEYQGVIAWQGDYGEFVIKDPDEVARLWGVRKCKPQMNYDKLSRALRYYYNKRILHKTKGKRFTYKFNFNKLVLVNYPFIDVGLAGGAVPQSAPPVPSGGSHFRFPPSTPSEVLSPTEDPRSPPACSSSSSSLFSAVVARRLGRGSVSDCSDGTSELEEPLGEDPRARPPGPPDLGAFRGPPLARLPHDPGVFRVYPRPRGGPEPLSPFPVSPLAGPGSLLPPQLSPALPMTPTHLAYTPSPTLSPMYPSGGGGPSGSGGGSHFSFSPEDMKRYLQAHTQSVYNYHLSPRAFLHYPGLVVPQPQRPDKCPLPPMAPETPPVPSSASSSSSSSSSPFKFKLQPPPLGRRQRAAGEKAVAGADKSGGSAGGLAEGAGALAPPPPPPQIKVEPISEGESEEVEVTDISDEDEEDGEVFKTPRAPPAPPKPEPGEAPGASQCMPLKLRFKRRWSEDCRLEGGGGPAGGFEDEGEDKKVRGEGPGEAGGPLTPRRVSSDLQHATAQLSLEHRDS
The method in brief:
(§1)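 Beads coated with glutathione captured GST-fused human transcription factors that had been expressed in yeast, and the factors were then given DNA barcodes and pooled with a tag-only sample. The pools were incubated with 200 nmole of a random double-stranded 16-mer DNA library in Tris/NaCl/DTT/glycerol buffer for 30 min at room temperature, washed, crosslinked with 0.1% formaldehyde and proximity-ligated with BsaI/T4 ligase at 37 °C for 1 h. PCR amplification and Illumina NextSeq500 sequencing came last. Binding signal is each hexamer's read frequency for a factor divided by its frequency for the tag-only sample.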

The next experiment deals with T2, ETV3L (Homo sapiens, UniProt Q6ZN32 1-361).
T2 sequence: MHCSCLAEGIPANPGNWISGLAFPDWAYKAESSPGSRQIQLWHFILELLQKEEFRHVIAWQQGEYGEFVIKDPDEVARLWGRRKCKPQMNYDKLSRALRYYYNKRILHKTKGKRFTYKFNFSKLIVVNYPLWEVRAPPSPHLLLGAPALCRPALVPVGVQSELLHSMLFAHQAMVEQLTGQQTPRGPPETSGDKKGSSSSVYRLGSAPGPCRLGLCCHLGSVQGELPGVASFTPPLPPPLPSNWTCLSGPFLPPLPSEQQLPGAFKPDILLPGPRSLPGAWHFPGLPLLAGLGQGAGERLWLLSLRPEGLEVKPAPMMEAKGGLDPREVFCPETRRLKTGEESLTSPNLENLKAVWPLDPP
Summed up: as §1

Another experiment concerns the target T3, ETS2 (Homo sapiens, UniProt P15036 1-469).
T3 sequence: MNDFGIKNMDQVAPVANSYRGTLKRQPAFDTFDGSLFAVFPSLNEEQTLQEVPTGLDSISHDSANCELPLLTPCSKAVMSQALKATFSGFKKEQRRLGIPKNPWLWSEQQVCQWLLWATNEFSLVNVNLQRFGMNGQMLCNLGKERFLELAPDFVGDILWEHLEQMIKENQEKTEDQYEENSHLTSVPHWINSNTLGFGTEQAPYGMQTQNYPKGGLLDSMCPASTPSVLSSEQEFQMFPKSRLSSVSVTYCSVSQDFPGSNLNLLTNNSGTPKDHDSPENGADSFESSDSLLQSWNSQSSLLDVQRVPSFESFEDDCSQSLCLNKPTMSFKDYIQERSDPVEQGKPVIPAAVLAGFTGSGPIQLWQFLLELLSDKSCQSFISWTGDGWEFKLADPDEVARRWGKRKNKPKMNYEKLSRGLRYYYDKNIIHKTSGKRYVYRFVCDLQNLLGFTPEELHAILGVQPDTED
Summed up:
as §1

The target in the next experiment is T4, SPDEF (Homo sapiens, UniProt O95238 1-335).
T4 sequence: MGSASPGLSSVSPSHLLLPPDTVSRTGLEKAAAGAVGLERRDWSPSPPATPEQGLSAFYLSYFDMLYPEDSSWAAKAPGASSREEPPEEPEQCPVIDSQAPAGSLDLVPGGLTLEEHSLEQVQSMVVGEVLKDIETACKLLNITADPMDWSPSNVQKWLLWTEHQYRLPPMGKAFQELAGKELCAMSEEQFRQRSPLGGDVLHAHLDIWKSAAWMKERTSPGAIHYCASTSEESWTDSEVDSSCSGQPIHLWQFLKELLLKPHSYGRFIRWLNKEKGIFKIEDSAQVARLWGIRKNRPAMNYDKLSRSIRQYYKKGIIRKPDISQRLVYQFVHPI
Summed up:
as §1

Another experiment deals with T5, ETV7 (Homo sapiens, UniProt Q9Y603 1-341).
T5 sequence: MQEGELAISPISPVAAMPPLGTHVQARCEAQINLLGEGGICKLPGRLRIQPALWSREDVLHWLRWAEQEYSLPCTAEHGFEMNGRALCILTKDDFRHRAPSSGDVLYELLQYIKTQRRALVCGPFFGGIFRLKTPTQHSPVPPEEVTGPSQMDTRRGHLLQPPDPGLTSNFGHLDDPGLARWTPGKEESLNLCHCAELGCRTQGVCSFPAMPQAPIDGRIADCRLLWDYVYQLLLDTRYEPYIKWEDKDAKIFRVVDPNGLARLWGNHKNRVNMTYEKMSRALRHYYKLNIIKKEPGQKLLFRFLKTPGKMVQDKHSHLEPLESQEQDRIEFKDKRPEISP
Summed up:
as §1

The target in a further experiment is T6, ELF5 (Homo sapiens, UniProt Q9UKW6-2 1-255).
T6 sequence: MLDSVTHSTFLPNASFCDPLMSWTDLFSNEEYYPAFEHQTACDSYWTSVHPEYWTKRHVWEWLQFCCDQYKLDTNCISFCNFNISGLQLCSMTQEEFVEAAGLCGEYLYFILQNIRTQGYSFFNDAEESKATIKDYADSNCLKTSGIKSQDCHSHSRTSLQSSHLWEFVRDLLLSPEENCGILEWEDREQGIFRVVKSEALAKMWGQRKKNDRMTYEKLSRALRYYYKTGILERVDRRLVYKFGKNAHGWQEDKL
The method in brief:
as §1

The target in another experiment is T7, ETV3 (Homo sapiens, UniProt P41162-2 1-143).
T7 sequence: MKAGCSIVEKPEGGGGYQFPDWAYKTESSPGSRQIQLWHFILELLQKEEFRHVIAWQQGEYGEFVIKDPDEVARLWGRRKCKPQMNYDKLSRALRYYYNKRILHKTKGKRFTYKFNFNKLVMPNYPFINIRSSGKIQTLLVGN
Summed up: as §1

A further experiment deals with ETV6 (Homo sapiens, UniProt P41212 1-452). Summed up:
as §1

Chain of ETV6 (P41212 whole entry): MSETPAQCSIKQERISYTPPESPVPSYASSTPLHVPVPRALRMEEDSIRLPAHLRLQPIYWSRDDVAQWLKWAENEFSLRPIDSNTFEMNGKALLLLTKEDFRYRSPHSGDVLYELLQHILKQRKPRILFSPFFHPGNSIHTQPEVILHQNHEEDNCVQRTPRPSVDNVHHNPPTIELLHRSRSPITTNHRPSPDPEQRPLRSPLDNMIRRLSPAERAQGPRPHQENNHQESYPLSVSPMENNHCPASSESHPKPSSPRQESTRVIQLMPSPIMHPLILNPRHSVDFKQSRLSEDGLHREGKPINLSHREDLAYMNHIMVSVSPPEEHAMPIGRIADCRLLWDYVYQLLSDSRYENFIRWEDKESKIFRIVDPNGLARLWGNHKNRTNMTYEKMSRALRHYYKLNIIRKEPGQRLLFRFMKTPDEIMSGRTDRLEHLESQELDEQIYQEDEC

As for GTAGCA, the binding signal is 1.22 fold enrichment (6-mer frequency, TF over GST control) with ERF; 1.04 fold enrichment (6-mer frequency, TF over GST control) with ETV3L; 1.02 fold enrichment (6-mer frequency, TF over GST control) with ETS2; 1.08 fold enrichment (6-mer frequency, TF over GST control) in the experiment with SPDEF; 1.06 fold enrichment (6-mer frequency, TF over GST control) with ETV7; 1.1 fold enrichment (6-mer frequency, TF over GST control) in the experiment with ELF5. The binding signal was 1.05 fold enrichment (6-mer frequency, TF over GST control) with ETV3 and 1.03 fold enrichment (6-mer frequency, TF over GST control) with ETV6.
As for TATCAG, the binding signal was 1.13 fold enrichment (6-mer frequency, TF over GST control) with ERF; 1.11 fold enrichment (6-mer frequency, TF over GST control) with ETV3L; 1.15 fold enrichment (6-mer frequency, TF over GST control) with ETS2; 1.26 fold enrichment (6-mer frequency, TF over GST control) with SPDEF; 1.07 fold enrichment (6-mer frequency, TF over GST control) with ETV7; 1.06 fold enrichment (6-mer frequency, TF over GST control) with ELF5. Besides, the binding signal with ETV3 was 1.12 fold enrichment (6-mer frequency, TF over GST control); with ETV6 it was 1.12 fold enrichment (6-mer frequency, TF over GST control).
In the case of CGTCTA, the binding signal was 1.29 fold enrichment (6-mer frequency, TF over GST control) in the experiment with ERF; 1.4 fold enrichment (6-mer frequency, TF over GST control) in the experiment with ETV3L; 1.29 fold enrichment (6-mer frequency, TF over GST control) with ETS2; 1.26 fold enrichment (6-mer frequency, TF over GST control) with SPDEF; 1.28 fold enrichment (6-mer frequency, TF over GST control) in the experiment with ETV7; 1.17 fold enrichment (6-mer frequency, TF over GST control) with ELF5. The binding signal was 1.26 fold enrichment (6-mer frequency, TF over GST control) in the experiment with ETV3 and 1.26 fold enrichment (6-mer frequency, TF over GST control) with ETV6.
For AGGAAG, the binding signal with ERF is 1.2 fold enrichment (6-mer frequency, TF over GST control); with ETV3L, 1.33 fold enrichment (6-mer frequency, TF over GST control); with ETS2 it was 1.5 fold enrichment (6-mer frequency, TF over GST control); with SPDEF, 1.15 fold enrichment (6-mer frequency, TF over GST control); with ETV7, 1.23 fold enrichment (6-mer frequency, TF over GST control); in the experiment with ELF5, 2.03 fold enrichment (6-mer frequency, TF over GST control). Moreover, the binding signal was 1.54 fold enrichment (6-mer frequency, TF over GST control) with ETV3 and 1.71 fold enrichment (6-mer frequency, TF over GST control) with ETV6.
Consider CCTGAA, for which the binding signal with ERF was 1.37 fold enrichment (6-mer frequency, TF over GST control); with ETV3L, 1.35 fold enrichment (6-mer frequency, TF over GST control); with ETS2 it was 1.33 fold enrichment (6-mer frequency, TF over GST control); in the experiment with SPDEF, 1.48 fold enrichment (6-mer frequency, TF over GST control); in the experiment with ETV7 it was 1.22 fold enrichment (6-mer frequency, TF over GST control); in the experiment with ELF5 it was 1.5 fold enrichment (6-mer frequency, TF over GST control). For the same sequence, the binding signal in the experiment with ETV3 is 1.4 fold enrichment (6-mer frequency, TF over GST control); in the experiment with ETV6, 1.27 fold enrichment (6-mer frequency, TF over GST control).
Consider TGCTCA, for which the binding signal in the experiment with ERF is 1.5 fold enrichment (6-mer frequency, TF over GST control); with ETV3L, 1.31 fold enrichment (6-mer frequency, TF over GST control); with ETS2, 1.36 fold enrichment (6-mer frequency, TF over GST control); with SPDEF it was 1.28 fold enrichment (6-mer frequency, TF over GST control); in the experiment with ETV7, 1.54 fold enrichment (6-mer frequency, TF over GST control); with ELF5, 1.38 fold enrichment (6-mer frequency, TF over GST control). For the same sequence, the binding signal in the experiment with ETV3 is 1.24 fold enrichment (6-mer frequency, TF over GST control); in the experiment with ETV6 it was 1.28 fold enrichment (6-mer frequency, TF over GST control).
With TTTTTA, the binding signal was 1.26 fold enrichment (6-mer frequency, TF over GST control) in the experiment with ERF; 1.29 fold enrichment (6-mer frequency, TF over GST control) with ETV3L; 1.34 fold enrichment (6-mer frequency, TF over GST control) with ETS2; 1.29 fold enrichment (6-mer frequency, TF over GST control) with SPDEF; 1.35 fold enrichment (6-mer frequency, TF over GST control) in the experiment with ETV7; 1.27 fold enrichment (6-mer frequency, TF over GST control) with ELF5. The binding signal in the experiment with ETV3 was 1.4 fold enrichment (6-mer frequency, TF over GST control); with ETV6, 1.33 fold enrichment (6-mer frequency, TF over GST control).
